G9a inh: G9a (human) methyltransferase inhibition | Q96KQ7 | 8.8% of 350,000 active | AID 504332 | G9a H3K9 monomethylation, AlphaScreen, 2 h | Potency, µM (series often up to 102 µM), for inactives: top-dose activity, negative = inhibition, actives largely listed as inhibitors; also: % is scaled to controls: 0 for no effect and ±100 for the full control effect; nearly all actives have a fitted effect of over 75% in size
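Readings reflect AlphaScreen signal from monomethyl-H3K9 antibody detection. HMT at 20 nM; substrate b-H3K9 500 nM; cofactor SAM 20 uM; 2 h RT reaction; compounds tested as titrations in qHTS with 15 min preincubation.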
HP1b chromo inh: HP1-beta chromodomain-methylated histone interaction inhibition; AlphaScreen HP1-beta / biotin-H3K9me3 peptide binding; P83916; Potency, µM (series often up to 114 µM), for inactives: at the highest dose activity change, negative = inhibition, actives largely listed as inhibitors; 0.56% of 390,000 active; also: nearly all actives have a fitted effect of over 70% in size
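HP1-beta protein (50 nM final) preincubated 30 min at room temperature with biotinylated H3(1-18)K9me3 peptide (50 nM) in PBS pH 7.4, 0.01% Tween-20, then compound added for 30 min. AlphaScreen streptavidin donor/nickel chelate acceptor beads (10 ug/mL final), 30 min dark, luminescence read.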
JMJD2A Tudor: JMJD2A Tudor domain (human) inhibition; AlphaScreen JMJD2A-Tudor / H3K4me3 peptide binding; AID 504339; Potency, µM (top dose mostly 114 µM), for the others: at the highest dose activity change, negative = inhibition, usual class: inhibitors; 4.4% of 390,000 active; O75164; also: % is scaled to controls: 0 for no effect and ±100 for the full control effect; nearly all actives have a fitted effect of over 50% in size
PLK1 PBD block: PLK1 (human) polo-box domain binding inhibition. 2.8% of 360,000 active. Plk1 PBD binding of FITC phosphopeptide, fluorescence polarization. Potency, µM, for inactives: max response, negative = inhibition, hits mostly inhibitors. P53350; also: series mostly up to about 57 µM; % is scaled to controls: 0 for no effect and ±100 for the full control effect; nearly all actives have a fitted effect of over 65% in size
BAZ2B inh: BAZ2B (human) inhibition; Q9UIF8; AlphaScreen BAZ2B-H3K14Ac peptide displacement; Potency, µM (doses to about 114 µM), for inactives: at the top dose activity change, negative = inhibition, usual class: inhibitors; AID 504333; 4.4% of 360,000 active; also: % is scaled to controls: 0 for no effect and ±100 for the full control effect; nearly all actives have a fitted effect of over 60% in size
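Compounds, titrated to a top concentration of 110 uM, were incubated 30 min at room temperature with preformed BAZ2B/acetyl-K14 H3 peptide complex (50 nM each). Proximity signal was measured by AlphaScreen after 20 min with beads.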
12-LOX inh: inhibitors of human 12S-lipoxygenase ALOX12. P18054. purified 12hLO, xylenol orange hydroperoxide absorbance. Potency, µM (top dose mostly 108 µM), without a hit: at the top dose activity change, negative = inhibition, actives largely listed as inhibitors. 1.1% of 580,000 active. AID 1671190; also: % is scaled to controls: 0 for no effect and ±100 for the full control effect
Target sequence (P18054 whole entry, looked up): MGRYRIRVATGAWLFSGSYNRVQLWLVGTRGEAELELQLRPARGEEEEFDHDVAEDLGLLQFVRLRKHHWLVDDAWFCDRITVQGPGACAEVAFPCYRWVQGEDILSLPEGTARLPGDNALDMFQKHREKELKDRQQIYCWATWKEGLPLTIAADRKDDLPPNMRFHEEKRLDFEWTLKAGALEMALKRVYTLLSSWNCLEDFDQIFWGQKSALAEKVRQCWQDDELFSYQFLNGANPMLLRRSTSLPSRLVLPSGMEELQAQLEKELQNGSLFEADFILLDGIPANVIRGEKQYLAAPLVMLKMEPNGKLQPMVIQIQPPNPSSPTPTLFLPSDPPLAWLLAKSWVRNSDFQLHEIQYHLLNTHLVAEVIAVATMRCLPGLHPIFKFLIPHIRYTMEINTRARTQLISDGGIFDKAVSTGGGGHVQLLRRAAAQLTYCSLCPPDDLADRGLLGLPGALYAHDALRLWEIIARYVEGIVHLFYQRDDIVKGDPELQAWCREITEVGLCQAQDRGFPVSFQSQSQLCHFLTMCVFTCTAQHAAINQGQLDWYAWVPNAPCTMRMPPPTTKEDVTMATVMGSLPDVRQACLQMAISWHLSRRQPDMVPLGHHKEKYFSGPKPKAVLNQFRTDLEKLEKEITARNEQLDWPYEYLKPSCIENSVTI
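Purified human 12hLO at 150 nM in 25 mM Hepes, 0.01% Triton X-100, pH 7.0, preincubated 15 min at room temperature with compound. Reaction started with 40 uM arachidonic acid, 30 min at room temperature. Hydroperoxide measured by Fe-xylenol orange, 573/405 nm absorbance ratio.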
* = called active by the depositor; i = inactive; ? = inconclusive; . = no result shown; ! = a repeat was not active; [ ] = another dose, or the depositor's remark. Sampled rows, rich in hits. Any-hit rate of the full collection: about 9%. Calls follow the shape of the dose curve; as a rule, active = well fitted curve in the direction sought with a large enough effect; inconclusive = small, poorly fitted or top-dose-only effect, or another doubt; inactive = no such curve, though single readings can be large; an effect the other way counts as inactive or inconclusive. Potency is read from the fitted curve at half-maximal effect.

SMILES	G9a inh	HP1b chromo inh	JMJD2A Tudor	PLK1 PBD block	BAZ2B inh	12-LOX inh
Fc1ccccc1CNCCc1c[nH]c2ccccc12	?	?	45µM*	-8%	56µM*	?
CCN1/C(=C\C=C\C2=[N+](CC)c3ccccc3C2(C)C)C(C)(C)c2ccccc21	?	?	?	95%	11µM*	.
C/C(=N\NC(=O)c1ccccc1)c1c(O)n(Cc2ccccc2)c(=O)[nH]c1=O	-25%	31%	-9%	2%	-9%	0%
O=C(Cc1ccccc1)N1CCN(Cc2ccc(F)cc2)CC1	.	?	10µM*	-1%	79µM*	22%
CCOC(=O)c1ccc(N2C(=O)CC(N3CC=C(c4ccc(F)cc4)CC3)C2=O)cc1 (stereo unspecified)	3.2µM*	1%	-34%	-16%	8%	?
CCOC(=O)c1cc(C)n(CCc2cnc[nH]2)c1C	?	-15%	?	-11%	56µM*	0%
O=C1NC(=O)C(=Cc2ccc(N3CCOCC3)o2)C(=O)N1	?	2%	-18%	85%	?	-11%
CC(C)(C)NC(=S)/N=C(\N)N[N+](=O)[O-]	22µM*	11%	-12%	1%	?	0%
COc1cc(CN2CCN(C(=O)COc3ccc4ccccc4c3)CC2)cc(OC)c1O	.	.	.	.	.	1.6µM*
CNCC/C=C\c1cccnc1	.	.	.	.	.	25µM*
COc1ccc(OC)c(-n2c(O)c(C=NCCN3CCNCC3)c(=O)[nH]c2=S)c1	-4%	38%	-16%	-2%	-13%	i
COc1cc(/C=C/C(=O)c2c(O)n(CCc3ccccc3)c(=O)[nH]c2=O)ccc1O	45µM*	16%	-9%	-1%	11%	-29%
CCOP(=S)(OCC)Oc1cc(C)oc(=O)c1	.	-11%	-24%	30µM*	?	-6%
Nc1ncnc2c1ncn2[C@@H]1O[C@@H]2CO[P@](=O)(S)O[C@H]2[C@H]1O	9%[59 µM]	.	.	.	.	.
COc1cc(OC)c(OC)cc1/C=C1\C(=O)NC(=O)N(Cc2ccccc2)C1=O	?	17%	-7%	2.7µM*	-28%	?
Cc1ccc(CNC2=NCCS2)cc1	.	18%	1%	-4%	5%	-29%
CCOc1ccccc1CN1CCN(c2cccc(C)c2C)CC1	.	.	.	.	.	-53%
CCOc1ccc(NC2=NCCCS2)cc1	0%	12%	0%	-4%	-13%	8%
O=P1(N(CCCl)CCCl)NCCCO1 (stereo unspecified)	18µM*!	24%	-26%	-5%	0%	26%
CC(=O)NC1N=C(C)N(c2ccccc2)C1=O (stereo unspecified)	3.2µM*	?	45µM*	27µM*	-15%	?
O=CC1=C(N2CCOCC2)/C(=C\c2ccccc2)CC1	40µM*	35%	-11%	-19%	-10%	-7%
ON1C2CCCCC2N(O)C1c1ccccc1 (stereo unspecified)	-38%[59 µM]	17%	-18%	-1%	5%	-21%
CCOc1cc(/C=C2/C(=O)NC(=O)N(c3ccc(CC)cc3)C2=O)ccc1OC(=O)c1cccs1	29%[0.501 µM]	13%	79µM*	6µM*	50µM*	.
Cc1ccc2ccccc2c1NC(=O)CNC1CCCCC1	-15%[12.7 µM]	51%	-11%	2%	-3%[57.1 µM]	-8%
O=C(O)CCC(=O)N1C[C@@H]2C[C@H](C1)c1c(-c3cc4ccccc4s3)ccc(=O)n1C2	.	.	.	.	.	11%[176 µM]
SMILES	G9a inh	HP1b chromo inh	JMJD2A Tudor	PLK1 PBD block	BAZ2B inh	12-LOX inh
CC(CO)(CO)N=Cc1c(O)n(-c2cccc3ccccc23)c(=O)[nH]c1=O	-30%[59 µM]	25%	6%	0%	-1%	37%
S=C(S)N1CCCC1	0.71µM*	11%	-13%	?	12%	?
COC(=O)C1=COC(C)C2CN3CCc4c([nH]c5cc(OC)ccc45)C3CC12 (stereo unspecified)	.	.	.	.	.	-12%
CCOC(=O)C(O)(c1ccc(N(CC)C(=O)OC)cc1)C(F)(F)F (stereo unspecified)	-4%[12.7 µM]	28%	-3%	0%	8%	0%
O=C1NC(=S)NC(=O)C1Cc1ccccc1	.	?	89µM*	?	.	28µM*
CCN1CCN(c2ccc(N)c(C)c2)CC1	45µM*	3%	-27%	-14%	-28%	380%
O=C(CN1CCOCC1)c1ccc(Br)cc1	?	22%	79µM*	?	-16%	?
COc1cc2c(c(OC)c1OC)-c1ccc(O)c(=O)cc1[C@H](N)CC2	25%[21.5 µM]	.	.	.	.	.
CC1CCN2c3nc4ccccn4c(=O)c3CC3(C(=O)N(C)C(=O)N(C)C3=O)C2C1 (stereo unspecified)	-3%[59 µM]	45%	-10%	3%	-4%	0%
O=c1[nH]c(O)c(C=Nc2ccccc2[N+](=O)[O-])c(=O)[nH]1	71µM*	.	.	.	-3%	.
O=C1NC(=O)N(Cc2ccco2)C(=O)/C1=C/c1ccc(-c2cccc([N+](=O)[O-])c2)o1	3.2µM*	?	14µM*	0.42µM*	35µM*	.
Cc1cccc(N2CCC3(CC2)C(=O)NC(=O)NC3=O)c1	.	11%	-17%	-5%	.	14%
N[C@@H](Cc1cc(I)c(O)c(I)c1)C(=O)O	6.3µM*!	?	11µM*	-14%	7%	0.51µM*!
COCCN1C[C@H]2CN(Cc3ccncc3F)CCN2C1=O	.	.	.	.	.	23%[176 µM]
CN1C(CC(=O)c2ccccc2)CCCC1CC(O)c1ccccc1 (stereo unspecified)	-2%[2.33 µM]	81%	-14%	-12%	0%	-5%
COc1ccc(CC2C(=O)N(C)C(=O)N(C)C2=O)c(OC)c1	?	51%	-12%	?	5%	?
CCOC(=O)c1ccc(N=C(c2ccccc2)c2c(O)n(C)c(=O)n(C)c2=O)cc1	50µM*	47%	11%	4%	-12%	0%
CCC(C)C1N=C(c2ccccc2)c2cc(Cl)ccc2N(CC(=O)NCc2ccco2)C1=O (stereo unspecified)	4%	69%	-7%	-4%	7%	?
O=C(N/N=C/c1c(O)n(-c2cccc3ccccc23)c(=O)[nH]c1=O)c1ccncc1	6%	34%	50µM*	4%	79µM*	0%
O=C(N/N=C/c1c(O)n(CCc2ccccc2)c(=O)[nH]c1=O)c1ccncc1	20µM*	41%	-32%	-6%	56µM*	1%
COc1cc(N2C(=O)CC(=O)NC2=O)cc(OC)c1OC	.	17%	-11%	?	20%	?
CCC(C)N1C(=O)NC(=O)C2(Cc3c(ccc4ccccc34)N(C)C2)C1=O (stereo unspecified)	1.8µM*	-37%	-24%	13µM*	?	?
Clc1ccc(COC(Cn2ccnc2)c2ccc(Cl)cc2Cl)c(Cl)c1 (stereo unspecified)	-41%[2.33 µM]	-16%	40µM*	?	22µM*	?

High-throughput results from PubChem.
